Out of some 5,500 compounds screened, about 2,000 (36%) were called active. Not shown: some 18% with an inconclusive outcome. Cut-off read from the data, not from the text of the source: active = normalized growth mostly below about 0.91 (no sharp cut-off); inconclusive = no clear call, values can overlap the other calls; inactive = mostly above about 0.92. Some of the results follow.
Experiment: chemical genetic growth profiling, strain panel (AID 1159580);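 note: tested at 20 µM; growth read once vehicle control cultures reached saturation at 30 °C; 1 = growth at the plate median or of vehicle wells; lower values mean less growth of the strain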
Settings: growth OD

Measured: normalized growth

CC(C)(C)NCC(O)c1cc(Cl)c(N)c(Cl)c1 (centres undefined)
inactive: S. cerevisiae deletion strains, locus YJR043C, strain POL32, stronger effect = lower value 1.01 | S. cerevisiae deletion strains, locus YJR075W, strain HOC1, stronger effect = lower value 1.01 | S. cerevisiae deletion strains, locus YKL009W, strain mrt4, stronger effect = lower value 1 | S. cerevisiae deletion strains, locus YKL068W, stronger effect = lower value 1 | S. cerevisiae deletion strains, locus YKL085W, strain MDH1 (second series), stronger effect = lower value 1.01 | S. cerevisiae deletion strains, locus YKL085W, strain MDH1, stronger effect = lower value 1.01 | S. cerevisiae deletion strains, locus YKL160W, strain elf1, stronger effect = lower value 0.998 | S. cerevisiae deletion strains, locus YKL190W, strain CNB1, stronger effect = lower value 1 | S. cerevisiae deletion strains, locus YKR001C, strain vps1, stronger effect = lower value 1.01 | S. cerevisiae deletion strains, locus YKR026C, strain gcn3, stronger effect = lower value 0.999 | S. cerevisiae deletion strains, locus YKR091W, strain srl3, stronger effect = lower value 1 | S. cerevisiae deletion strains, locus YLL001W, strain dnm1, stronger effect = lower value 0.983 | S. cerevisiae deletion strains, locus YLL026W, stronger effect = lower value 0.992 | S. cerevisiae deletion strains, locus YLL041C, strain sdh2, stronger effect = lower value 1 | S. cerevisiae deletion strains, locus YLR027C, strain aat2, stronger effect = lower value 0.999 | S. cerevisiae deletion strains, locus YLR039C, strain RIC1, stronger effect = lower value 1.02 | S. cerevisiae deletion strains, locus YLR058C, strain SHM2, stronger effect = lower value 1.02 | S. cerevisiae deletion strains, locus YLR102C, strain apc9, stronger effect = lower value 0.992 | S. cerevisiae deletion strains, locus YLR221C, strain rsa3, stronger effect = lower value 1 | S. cerevisiae deletion strains, locus YLR258W, strain gsy2, stronger effect = lower value 0.993 | S. cerevisiae deletion strains, locus YLR262C, strain YPT6 (second series), stronger effect = lower value 0.999 | S. cerevisiae deletion strains, locus YLR262C, strain YPT6, stronger effect = lower value 1.05 | S. cerevisiae deletion strains, locus YLR268W, strain sec22, stronger effect = lower value 0.977 | S. cerevisiae deletion strains, locus YLR320W, strain mms22, stronger effect = lower value 0.996 | S. cerevisiae deletion strains, locus YLR330W, strain CHS5, stronger effect = lower value 1.01 | S. cerevisiae deletion strains, locus YLR342W, strain FKS1 (second series), stronger effect = lower value 1.02 | S. cerevisiae deletion strains, locus YLR342W, strain FKS1, stronger effect = lower value 1 | S. cerevisiae deletion strains, locus YLR357W, strain rsc2, stronger effect = lower value 1 | S. cerevisiae deletion strains, locus YLR370C, strain arc18, stronger effect = lower value 1 | S. cerevisiae deletion strains, locus YLR371W, strain rom2, stronger effect = lower value 0.991 | S. cerevisiae deletion strains, locus YLR384C, strain iki3, stronger effect = lower value 1 | S. cerevisiae deletion strains, locus YLR418C, strain cdc73, stronger effect = lower value 0.976 | S. cerevisiae deletion strains, locus YML016C, strain PPZ1, stronger effect = lower value 1.01 | S. cerevisiae deletion strains, locus YML032C, strain rad52, stronger effect = lower value 0.992 | S. cerevisiae deletion strains, locus YML120C, strain ndi1, stronger effect = lower value 1.01 | S. cerevisiae deletion strains, locus YML124C, strain tub3, stronger effect = lower value 0.999 | S. cerevisiae deletion strains, locus YMR058W, strain fet3, stronger effect = lower value 0.998 | S. cerevisiae deletion strains, locus YMR078C, strain ctf18, stronger effect = lower value 1 | S. cerevisiae deletion strains, locus YMR125W, strain sto1, stronger effect = lower value 0.99 | S. cerevisiae deletion strains, locus YMR129W, stronger effect = lower value 1.01 | S. cerevisiae deletion strains, locus YMR205C, strain PFK2, stronger effect = lower value 0.982 | S. cerevisiae deletion strains, locus YMR223W, strain ubp8, stronger effect = lower value 1 | S. cerevisiae deletion strains, locus YMR231W, strain pep5, stronger effect = lower value 1 | S. cerevisiae deletion strains, locus YMR263W, strain SAP30, stronger effect = lower value 1.01 | S. cerevisiae deletion strains, locus YMR307W, strain GAS1, stronger effect = lower value 0.995 | S. cerevisiae deletion strains, locus YNL067W, strain RPL9B, stronger effect = lower value 1.01 | S. cerevisiae deletion strains, locus YNL071W, strain lat1, stronger effect = lower value 1 | S. cerevisiae deletion strains, locus YNL128W, strain TEP1, stronger effect = lower value 1.02 | S. cerevisiae deletion strains, locus YNL153C, strain GIM3, stronger effect = lower value 1 | S. cerevisiae deletion strains, locus YNL209W, strain ssb2, stronger effect = lower value 1.01 | S. cerevisiae deletion strains, locus YNL233W, strain BNI4, stronger effect = lower value 1.01 | S. cerevisiae deletion strains, locus YNL248C, strain rpa49, stronger effect = lower value 1 | S. cerevisiae deletion strains, locus YNL250W, strain rad50, stronger effect = lower value 0.989 | S. cerevisiae deletion strains, locus YNL271C, strain bni1, stronger effect = lower value 0.99 | S. cerevisiae deletion strains, locus YNL298W, strain CLA4, stronger effect = lower value 0.992 | S. cerevisiae deletion strains, locus YNL307C, strain MCK1, stronger effect = lower value 0.996 | S. cerevisiae deletion strains, locus YNL322C, strain KRE1 (second series), stronger effect = lower value 0.997 | S. cerevisiae deletion strains, locus YNL322C, strain KRE1, stronger effect = lower value 1.01 | S. cerevisiae deletion strains, locus YNR049C, strain mso1, stronger effect = lower value 0.997 | S. cerevisiae deletion strains, locus YNR052C, strain pop2, stronger effect = lower value 1 | S. cerevisiae deletion strains, locus YOL006C, strain TOP1, stronger effect = lower value 1.05 | S. cerevisiae deletion strains, locus YOL012C, strain htz1 1.23 | S. cerevisiae deletion strains, locus YOL147C, strain pex11, stronger effect = lower value 1 | S. cerevisiae deletion strains, locus YOR001W, strain rrp6, stronger effect = lower value 0.99 | S. cerevisiae deletion strains, locus YOR061W, strain CKA2, stronger effect = lower value 1.01 | S. cerevisiae deletion strains, locus YOR069W, strain VPS5, stronger effect = lower value 1.01 | S. cerevisiae deletion strains, locus YOR070C, strain gyp1, stronger effect = lower value 0.994 | S. cerevisiae deletion strains, locus YOR080W, strain dia2, stronger effect = lower value 0.998 | S. cerevisiae deletion strains, locus YOR083W, strain WHI5, stronger effect = lower value 1 | S. cerevisiae deletion strains, locus YOR106W, strain vam3, stronger effect = lower value 0.996 | S. cerevisiae deletion strains, locus YOR136W, strain idh2, stronger effect = lower value 0.991 | S. cerevisiae deletion strains, locus YOR144C, strain elg1, stronger effect = lower value 0.999 | S. cerevisiae deletion strains, locus YOR184W, strain ser1, stronger effect = lower value 1 | S. cerevisiae deletion strains, locus YOR265W, strain rbl2, stronger effect = lower value 1 | S. cerevisiae deletion strains, locus YOR270C, strain vph1, stronger effect = lower value 0.958 | S. cerevisiae deletion strains, locus YOR290C, strain snf2, stronger effect = lower value 0.971 | S. cerevisiae deletion strains, locus YOR316C, strain cot1, stronger effect = lower value 1 | S. cerevisiae deletion strains, locus YPL051W, strain arl3, stronger effect = lower value 0.995 | S. cerevisiae deletion strains, locus YPL055C, strain LGE1, stronger effect = lower value 0.993 | S. cerevisiae deletion strains, locus YPL078C, strain atp4, stronger effect = lower value 0.991 | S. cerevisiae deletion strains, locus YPL106C, strain sse1, stronger effect = lower value 0.985 | S. cerevisiae deletion strains, locus YPL240C, strain hsp82, stronger effect = lower value 1.01 | S. cerevisiae deletion strains, locus YPL241C, strain CIN2, stronger effect = lower value 1 | S. cerevisiae deletion strains, locus YPR119W, strain clb2, stronger effect = lower value 0.999 | S. cerevisiae deletion strains, locus YPR141C, strain kar3, stronger effect = lower value 0.996 | S. cerevisiae deletion strains, locus YPR163C, strain tif3, stronger effect = lower value 0.999 | S. cerevisiae deletion strains, locus YPR167C, strain met16, stronger effect = lower value 0.994 | S. cerevisiae deletion strains, strain wtn01, stronger effect = lower value 0.971 | S. cerevisiae strains, strain wild type, stronger effect = lower value 1

— PubChem BioAssay AID1159580 (chemical genetic matrix, 2015)
